Screening results (PubChem)
An excerpt weighted towards active compounds, which were near 6.9% of everything screened.
KB-V1 MDR tox – kills drug-selected multidrug resistant KB-V1 cells; hit rate 3.4% among 400,000; KB-V1 MDR cells viability, CellTiter-Glo, 72 h; AID 1347076; Potency, µM (doses to about 46.1 µM), actives largely listed as cytotoxic; further: potency means the concentration at half of the fitted maximal effect; on the % scale 0 is the no-effect control and ±100 the full control effect; nearly all actives have a fitted effect of over 60% in size
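In this primary screen, KB-V1 cells overexpressing P-gp are incubated with library compounds (lowest to highest concentration) for 72 h at 37 degrees C before a luminescent ATP viability read.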
KB-3-1 tox – kills parental KB-3-1 adenocarcinoma cells. KB-3-1 viability, CellTiter-Glo ATP luminescence, 72 h. Potency, µM (highest dose often 46.1 µM), usual class: cytotoxic. hit rate 1.4% among 400,000; further: potency means the concentration at half of the fitted maximal effect; on the % scale 0 is the no-effect control and ±100 the full control effect; nearly all actives have a fitted effect of over 60% in size
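72 h, 37 °C compound treatment of KB-3-1 parental cells; CellTiter-Glo added, 10 min, luminescence read. Data corrected against DMSO-only plates and normalized before curve fitting.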
SW480 rereplic – DNA re-replication induction in SW480 cells; SW480 DNA re-replication, Hoechst DNA content imaging, 48 h; Potency, µM (top dose mostly 46.1 µM), inactives show top-dose re-replication activation, hits mostly activators; hit rate 1.8% among 340,000; AID 624297; further: potency means the concentration at half of the fitted maximal effect; % of control where 0% means no effect; nearly all actives have a fitted effect of over 55% in size
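Readout is total intensity of Hoechst-stained nuclei, excited at 405 nm and collected at 500-530 nm. Compound treatment lasted 48 hr at 37 C in 5% CO2 before staining.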
Giardia kill – Giardia lamblia killing; hit rate 0.15% among 340,000; AID 540267; activity change, % at 7.66 µM, hits read low; Giardia lamblia trophozoite viability; in the data active means activity change below about -80%; inconclusive means between about -30% and that limit;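 further: parasites exposed to compound for two days anaerobically before the ATP read; on the % scale 0 is the no-effect control and ±100 the full control effect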
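Killing of trophozoites was scored by loss of ATP luminescence after a 48 hrs anaerobic exposure to compounds at 37 deg C, using 100 cells per well.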
MCF10A rereplic – DNA re-replication induction in MCF 10a cells | Potency, µM (top dose mostly 46.1 µM), for inactives: at the highest dose activity, positive = re-replication, hits mostly activators | MCF 10A DNA re-replication, Hoechst nuclear intensity, 48 h | AID 624296 | hit rate 2.9% among 350,000; further: potency means the concentration at half of the fitted maximal effect; % of control where 0% means no effect; nearly all actives have a fitted effect of over 50% in size
ASM inhibitor – blocks human secretory acid sphingomyelinase | P17405 | placental ASM, HMU-PC fluorogenic substrate, 60 min | Potency, µM (doses to about 57.5 µM), for the others: top-dose activity change, negative = inhibition, most hits filed as inhibitors | hit rate 0.006% among 340,000 | AID 504937; further: potency means the concentration at half of the fitted maximal effect
Target sequence (P17405 47-631 limits assumed): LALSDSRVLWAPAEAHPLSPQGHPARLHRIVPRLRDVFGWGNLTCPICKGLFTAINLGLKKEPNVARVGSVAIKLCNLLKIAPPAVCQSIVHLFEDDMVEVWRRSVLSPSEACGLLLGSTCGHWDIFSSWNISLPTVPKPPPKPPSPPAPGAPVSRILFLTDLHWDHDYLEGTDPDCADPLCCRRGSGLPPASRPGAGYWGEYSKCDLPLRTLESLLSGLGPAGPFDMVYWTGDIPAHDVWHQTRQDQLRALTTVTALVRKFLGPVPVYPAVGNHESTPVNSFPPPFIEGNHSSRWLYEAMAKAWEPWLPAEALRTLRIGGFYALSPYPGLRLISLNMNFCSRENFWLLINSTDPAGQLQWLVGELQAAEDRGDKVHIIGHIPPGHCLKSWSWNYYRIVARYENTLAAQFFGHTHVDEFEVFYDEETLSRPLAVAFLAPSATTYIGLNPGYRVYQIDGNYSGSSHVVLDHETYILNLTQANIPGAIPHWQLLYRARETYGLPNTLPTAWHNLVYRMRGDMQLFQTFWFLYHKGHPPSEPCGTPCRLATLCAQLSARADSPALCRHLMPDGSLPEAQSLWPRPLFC
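Steps: dispense placental human ASM, pin compound, wait 10 min at room temperature, add HMU-PC0 substrate at 9 uM final, incubate 60 min at 37 °C, add stop solution raising pH to 10, read fluorescence.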
* = called active by the depositor; i = inactive; u = inconclusive; x = no result given; ! = a repeat was not active; [ ] = dose if it differs, or a comment. Unless noted, the call rests on the fitted dose curve; in most records, active means well fitted curve in the direction sought with a large enough effect; inconclusive means small, poorly fitted or top-dose-only effect, or another doubt; inactive means no such curve, though single readings can be large; an effect the other way counts as inactive or inconclusive.

SMILES	KB-V1 MDR tox	KB-3-1 tox	SW480 rereplic	Giardia kill	MCF10A rereplic	ASM inhibitor
COc1cc2c(cc1O)[C@@H]1Cc3ccc(OC)c(O)c3CN1CC2	7.3µM*	5.8µM*	u	9	u	-1%
c1ccc(N2CCN(c3ccccc3)CC2)cc1	i	i	x	x	x	x
CCOP(=O)(OCC)c1nc(-c2cccc3ccccc23)oc1NCc1ccccc1	9.2µM*	i	u	-4	u	i
CCOc1cc(-c2nc3c(C)cccn3c2NCC2CCCO2)ccc1O (stereo not given)	5.2µM*	i	-3%	5	0%	217%
O=C(CN1CCOCC1)c1ccc2ccccc2c1	i	u	x	x	x	x
Cc1nc2cc(-c3ccc(Cl)cc3)nn2c(C)c1CCC(=O)N1CCC2(CC1)OCCO2	18µM*	i	-4%	-9	14%	3%
COc1cc2c(cc1O)C[C@H]1c3c(cc(O)c(OC)c3-2)CCN1C	i	i	-12%	5	u	0%
CCC(=O)Nc1ccc(C(=O)NNC(=O)c2cc([N+](=O)[O-])cc([N+](=O)[O-])c2)cc1	i	i	-39%	-25	11%	4%
N=C(N)c1c(O)n(C2CCCCC2)c(=O)n(C2CCCCC2)c1=O	i	21µM*	u	-7	u	-17%
Cn1cc(Br)c(C(=O)Nc2ccc3c(C(F)(F)F)cc(=O)oc3c2)n1	i	i	u	-4	1%	341%
Cn1cc(C(=O)c2ccccc2)c2ccccc21	i	i	1%	-13	16%	5%
C=CCn1c(O)c(C(CC)=Nc2cc(OC)ccc2OC)c(=O)[nH]c1=O	u	i	-22%	-8	20%	-4%
CN(C)CCOc1ccc(/C(=C(/CCCl)c2ccccc2)c2ccccc2)cc1	u	i	-102%	2	4.6µM*	-15%
COc1ccc(CNCCc2c(C)[nH]c3ccc(OC(F)(F)F)cc23)c(OC)c1	7.3µM*	u	u	-3	21µM*	-6%
COc1ccc(NC(=O)c2ccc(NC(=O)c3nc4nccc(C)n4n3)cc2)cc1	u	i	5%	-24	-2%	1%
CCCC12CN3CC(C)(CN(C1)C3c1ccccn1)C2=O (stereo not given)	i	i	x	x	x	x
COc1ccc(C=C(C#N)c2ccc(OC)cc2)cc1	u	18µM*	u	-16	u	37%
C[C@H](O)[C@H]1CC[C@H]2[C@@H]3CCC4=CC(=O)CC[C@]4(C)[C@H]3CC[C@]12C	15µM*	i	-13%	9	u	-1%
O=c1[nH]c(=O)n(Cc2ccccc2)c(O)c1C=NCCN1CCNCC1	i	i	6.5µM*	1	2.9µM*	-8%
CCCCn1c(O)c(C(CC)=NCCc2ccccc2)c(=O)[nH]c1=O	u	i	0%	11	6%	-8%
CCn1c(=O)oc2cc(NC(=O)CCl)ccc21	u	u	u	10	u	1%
O=C(c1ccccc1)C(Cc1ccccc1)N1CCOCC1 (stereo not given)	18µM*	i	-2%	4	6%	3%
